FECH inh = blocks human mitochondrial ferrochelatase activity; purified FECH, Ni-mesoporphyrin absorbance 550 nm; calls only at 10 µM (by protocol); hit rate 3.3% among 20,000; P22830;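 active means enzyme reaction rate more than 3 SD below the solvent-only control wells on the same plate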;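 further: lower slope than DMSO wells means FECH inhibition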
Target sequence (P22830 whole entry, looked up): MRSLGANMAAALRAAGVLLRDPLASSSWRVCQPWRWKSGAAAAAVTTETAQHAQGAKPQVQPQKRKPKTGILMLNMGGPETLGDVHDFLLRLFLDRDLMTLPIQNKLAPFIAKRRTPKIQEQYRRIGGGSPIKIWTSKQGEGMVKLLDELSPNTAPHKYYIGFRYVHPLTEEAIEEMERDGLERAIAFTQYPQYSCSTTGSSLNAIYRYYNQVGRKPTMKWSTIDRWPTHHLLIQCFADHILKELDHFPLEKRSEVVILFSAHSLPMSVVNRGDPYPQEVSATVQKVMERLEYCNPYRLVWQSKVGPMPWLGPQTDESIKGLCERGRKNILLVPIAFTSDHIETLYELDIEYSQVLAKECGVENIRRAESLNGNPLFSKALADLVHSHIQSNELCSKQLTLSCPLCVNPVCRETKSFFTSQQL
The depositor's hits bear a star; i = inactive; + = active, no number. The sample as a whole holds a higher share of hits than the screen did.

SMILES	FECH inh
CCCCc1c(-c2ccccc2)ncn1C(CC)c1ccnn1C (configuration not stated)	i
CC(C)OCCCNC(=O)c1ccc(CN2C(=O)CCn3nc(-c4ccccc4)cc32)cc1	i
COc1ccc(OCCNS(=O)(=O)c2cc(N3C(=O)CCS3(=O)=O)ccc2C)cc1	i
Fc1cccc(CNc2nccc(CCC(F)(F)F)n2)c1F	i
NS(=O)(=O)c1ccc(NC(=O)CSc2nc3c(c(=O)[nH]2)CCC3)cc1	i
O=C(Nc1nc2n(n1)C(c1ccc(F)cc1)C=C(c1ccc(Cl)cc1)N2)c1ccccc1 (configuration not stated)	i
O=S(=O)(NCCn1c(-c2ccccc2)nc2cccnc21)c1cccc(Cl)c1	i
CCc1cc(Sc2ccc(NC(=O)CCc3ccccc3)cc2)n2ncnc2n1	i
COc1ccc(-c2cc3n(n2)CCC(=O)N3Cc2ccc(C(=O)NCCN3CCCCC3)cc2)cc1	i
Cc1nc(OCC(=O)NCc2ccc(F)cc2Cl)c2c(C)c(C)oc2n1	i
COc1ccc(NC(=O)CN2CCN(Cc3cccc(C)c3)S2(=O)=O)cc1Cl	+
COc1ccc(NC(=O)CN2CCCN(Cc3ccccc3Cl)S2(=O)=O)cc1Cl	+
Cc1ccc(NC(=O)CN2CCN(Cc3cccc(Cl)c3)S2(=O)=O)cc1	+
Cc1cccc(NCc2cc(=O)n3[nH]c(NCc4ccc(F)cc4)nc3n2)c1C	i
CCS(=O)(=O)N1CCN(c2cc(-c3cccc(C)c3)ncn2)CC1	+
CCOc1ccc(NC(=O)CN2CCN(Cc3ccccc3Cl)S2(=O)=O)cc1	i
c1ccc(Cc2n[nH]c(Cn3nc4ccccc4n3)n2)cc1	i
NS(=O)(=O)c1ccc(CCNC(=O)CCn2cnc3c([nH]c4ccc(F)cc43)c2=O)cc1	i
CC(C)Cc1ccc(S(=O)(=O)N2CCC(n3c(C(F)(F)F)nc4cccnc43)CC2)cc1	i
Cc1cc(C)cc(S(=O)(=O)Nc2cnc(N(CC(C)C)CC(C)C)c(C(=O)O)c2)c1	i
Cc1cc(-c2c(-c3ccccc3)ncn2C(c2ncnn2C)C2CC2)n[nH]1 (configuration not stated)	i
Cc1nc(C)c(CC(=O)NC2CC(=O)N(Cc3cccc(F)c3)C2)c(=O)[nH]1 (configuration not stated)	i
COc1cccc(C(=O)Nc2cccc(OCc3cc(=O)n4cc(Cl)ccc4n3)c2)c1	i
CCc1c(C)nc2ncnn2c1Sc1ccc(NC(=O)c2ccccc2)cc1	i
O=c1ccc(-c2ccc(Cl)c(S(=O)(=O)NC3CCCC3)c2)n[nH]1	i
SMILES	FECH inh
O=c1c(Nc2ccc(Cl)cc2)c(-c2ccc3c(c2)CCCC3)c1=O	i
Cc1ccccc1NCc1nc2nc(C)c(Cc3ccc(Cl)cc3)c(=O)n2[nH]1	i
Cc1ccc(C2=CC(c3ccccc3Cl)n3nc(NC(=O)c4cccc(Cl)c4)nc3N2)cc1 (configuration not stated)	+
Cc1ccc(-c2cc(N3CCN(S(=O)(=O)c4ccc(C)cc4C)CC3)ncn2)cc1	i
CC(C)n1cnc2nc(CSc3ccccc3NC(=O)c3ccc(F)c(Cl)c3)cc(=O)n21	i
CCc1cccc(N2C(=O)N(CC(=O)NC3CCCCC3)c3ccccc3S2(=O)=O)c1	i
COc1ccc(N2C(=O)CCS2(=O)=O)cc1S(=O)(=O)Nc1c(C)cccc1C	i
Cc1ccc(NCc2cc(=O)n3[nH]c(NCc4ccc(F)cc4)nc3n2)cc1C	i
COc1ccc(NS(=O)(=O)c2cc(N3C(=O)CCS3(=O)=O)ccc2C)c(OC)c1	i
O=C(CN1c2ccc(F)cc2-c2ccccc2S1(=O)=O)NCCCN1CCOCC1	i
CCc1ccccc1NC(=O)CN1CCN(Cc2ccccc2C)S1(=O)=O	i
O=C(NCc1ccco1)C1CCN(c2ccc(-c3cccs3)nn2)CC1	i
COC(=O)c1cc(NC(=O)CN2c3ccc(F)cc3-c3ccccc3S2(=O)=O)cc(C(=O)OC)c1	+
CCn1c(C2CCN(Cc3ccnc(C(C)C)n3)CC2)n[nH]c1=O	i
Cn1c(=O)c(C(=O)Nc2ccc(Oc3ccc(Cl)cc3)cc2)nc2ccccc21	+
O=C(NCCc1ccccc1)N1CCCCC1CCn1ccnc1 (configuration not stated)	i
CCN(CC)c1ccc(CNC(=O)c2ccc(Nc3cc(-c4ccccc4)ncn3)cc2)cc1	i
COC(=O)c1cc2n(n1)CCN(c1ccnc(SC)n1)C2	i
COc1ccc(NC(=O)CN2CCCN(Cc3ccc(C)cc3)S2(=O)=O)c(OC)c1	i
CCCN(CCC)c1ncc(NS(=O)(=O)c2ccc3c(c2)CCCC3)cc1C(=O)O	i
O=C(CN1CCN(Cc2ccc(Cl)cc2)S1(=O)=O)Nc1cccc(Cl)c1	i
CCc1ccc(N2C(=O)N(Cc3cc(F)cc(F)c3)c3ccccc3S2(=O)=O)cc1	+
COc1ccc(OC)c(S(=O)(=O)NCCn2c(-c3ccc(C)cc3)nc3cccnc32)c1	i
Cc1ccc(NS(=O)(=O)c2ccc(N)c(S(N)(=O)=O)c2)c(C)c1	+
COc1ccc(-c2cc(N3CCN(C(=O)Nc4cccc(C)c4C)CC3)ncn2)cc1	i
SMILES	FECH inh
CCCn1ccnc1C1CC(=O)Nc2c1cnn2Cc1ccccc1Cl (configuration not stated)	i
Cc1cccc(N(Cc2nc3nc(C)cc(C)n3n2)C(=O)COc2ccccc2)c1	+
Cc1cc(NC(=O)C(C)(C)Oc2ccc(Cl)cc2)n(-c2ncnc3c2cnn3-c2ccccc2)n1	i
Cc1c(S(=O)(=O)NCc2nc3cccnc3n2Cc2ccccc2)cnn1C(F)F	i
O=C(O)C1(Oc2ccc(F)cc2F)CCN(C/C=C/c2ccccc2)CC1	i
O=C(CN1CCN(Cc2ccccc2Cl)S1(=O)=O)Nc1ccc(Cl)cc1	i
CN1CCN(C(=O)C2CCCN(C3CCN(C(=O)c4ccn[nH]4)CC3)C2)CC1 (configuration not stated)	i
Cn1ccc(NC(=O)CN2CCC(N3CCCC(C(=O)N4CCCC4)C3)CC2)n1 (configuration not stated)	i
Cc1nc(CN2CCN(C(=O)c3cnn(Cc4ccccc4)c3)CC2)no1	+
CN1CCC[C@H]1C(=O)Nc1cccc(NC(=O)CCc2ccccc2)c1	i
Cc1ccc(-c2nc3cccnc3n2CCNS(=O)(=O)c2ccc(C)cc2)cc1	i
Cc1ccc(Cl)c(CN2CCC(Cc3nnc(CO)n3C)CC2)c1F	+
Cn1c(=O)n(CCOc2ccc(F)cc2)c(=O)c2cnc(-c3ccc(Cl)cc3)nc21	i
CCCN(Cc1ccccc1F)C(=O)c1ccc[nH]1	i
CCC(C)NC(=O)Cn1c(=O)n(Cc2ccc(C(=O)NC)cc2)c(=O)c2cc(OC)c(OC)cc21 (configuration not stated)	+
CCc1c(C)nc2ncnn2c1Sc1ccccc1NC(=O)Nc1ccc(C)cc1	i
COc1ccc(-c2ncc3c(=O)n(Cc4ccc(F)cc4Cl)c(=O)n(C)c3n2)cc1	i
O=C(CN1C(=O)c2cccnc2Sc2ccccc21)NCCc1ccco1	i
COc1cccc(C(=O)Nc2ccccc2Sc2cc(C)nc3nc(-c4ccccc4)nn23)c1	i
COc1ccc(Nc2nc(N3CCOCC3)nc3c2cnn3-c2ccccc2)cc1	i
CCc1[nH]c2c(CNc3cc(N4CCOCC4)ncn3)cc(C)cc2c1C	i
CCCc1c(C)nc2ncnn2c1Sc1ccc(NC(=O)c2ccccc2C)cc1	+
CCn1c(=O)n(CCOc2ccc(F)cc2)c(=O)c2cnc(-c3ccc(Cl)cc3)nc21	+
Cc1ncc(-c2cccc(C(=O)O)c2)[nH]1	i
Cc1ccc(N2CC(NC(=O)CCc3ccccc3)CC2=O)cc1 (configuration not stated)	i
CC(C)(C)c1ccc(CN2C(=O)N(c3cc(F)ccc3F)S(=O)(=O)c3ccccc32)cc1	i

Screening results from PubChem.
